The text below walks through data of ChEMBL document CHEMBL3988442, “University of Dundee, Small-Polar-MMV Screening Library” (2021).

For some assays here: Measured potencies and affinities stand elsewhere.

What all share (design): scale not given: direction of the effect not stated beside the values
For test [1], the target named is Protein translocase subunit SecA (Escherichia coli (strain K12)) (UniProt P10408). Briefly: Assay to Identify E. coli SecA ATPase Inhibitors. It counts as functional. As to conditions: 30 µM.
Chain of Protein translocase subunit SecA (Escherichia coli (strain K12)) (P10408 whole entry): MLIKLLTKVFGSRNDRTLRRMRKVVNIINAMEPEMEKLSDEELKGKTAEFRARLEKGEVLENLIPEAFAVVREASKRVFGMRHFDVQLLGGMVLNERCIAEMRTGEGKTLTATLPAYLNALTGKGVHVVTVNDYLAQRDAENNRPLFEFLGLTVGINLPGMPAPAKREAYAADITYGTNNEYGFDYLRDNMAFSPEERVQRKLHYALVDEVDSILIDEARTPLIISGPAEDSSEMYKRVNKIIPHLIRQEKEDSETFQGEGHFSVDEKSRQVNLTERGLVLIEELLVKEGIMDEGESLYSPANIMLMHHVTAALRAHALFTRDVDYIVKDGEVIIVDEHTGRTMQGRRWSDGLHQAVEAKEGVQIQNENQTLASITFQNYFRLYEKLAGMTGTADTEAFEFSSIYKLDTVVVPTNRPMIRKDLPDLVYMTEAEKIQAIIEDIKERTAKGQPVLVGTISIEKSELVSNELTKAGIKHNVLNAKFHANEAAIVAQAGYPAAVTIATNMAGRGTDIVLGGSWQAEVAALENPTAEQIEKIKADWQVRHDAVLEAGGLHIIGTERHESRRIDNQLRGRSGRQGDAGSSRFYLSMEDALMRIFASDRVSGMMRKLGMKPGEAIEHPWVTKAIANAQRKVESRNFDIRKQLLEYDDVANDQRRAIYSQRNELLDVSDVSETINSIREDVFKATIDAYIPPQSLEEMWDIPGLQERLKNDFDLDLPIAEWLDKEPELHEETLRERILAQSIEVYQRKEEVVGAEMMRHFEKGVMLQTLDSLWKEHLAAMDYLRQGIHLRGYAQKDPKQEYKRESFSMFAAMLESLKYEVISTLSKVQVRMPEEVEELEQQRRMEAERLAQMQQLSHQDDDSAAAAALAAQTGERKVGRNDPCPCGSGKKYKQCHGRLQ
The target in test [2] is T1, Ubiquitin-activating enzyme e1, putative (Leishmania donovani (strain BPK282A1)) (UniProt E9BSI1).
T1 sequence (whole entry): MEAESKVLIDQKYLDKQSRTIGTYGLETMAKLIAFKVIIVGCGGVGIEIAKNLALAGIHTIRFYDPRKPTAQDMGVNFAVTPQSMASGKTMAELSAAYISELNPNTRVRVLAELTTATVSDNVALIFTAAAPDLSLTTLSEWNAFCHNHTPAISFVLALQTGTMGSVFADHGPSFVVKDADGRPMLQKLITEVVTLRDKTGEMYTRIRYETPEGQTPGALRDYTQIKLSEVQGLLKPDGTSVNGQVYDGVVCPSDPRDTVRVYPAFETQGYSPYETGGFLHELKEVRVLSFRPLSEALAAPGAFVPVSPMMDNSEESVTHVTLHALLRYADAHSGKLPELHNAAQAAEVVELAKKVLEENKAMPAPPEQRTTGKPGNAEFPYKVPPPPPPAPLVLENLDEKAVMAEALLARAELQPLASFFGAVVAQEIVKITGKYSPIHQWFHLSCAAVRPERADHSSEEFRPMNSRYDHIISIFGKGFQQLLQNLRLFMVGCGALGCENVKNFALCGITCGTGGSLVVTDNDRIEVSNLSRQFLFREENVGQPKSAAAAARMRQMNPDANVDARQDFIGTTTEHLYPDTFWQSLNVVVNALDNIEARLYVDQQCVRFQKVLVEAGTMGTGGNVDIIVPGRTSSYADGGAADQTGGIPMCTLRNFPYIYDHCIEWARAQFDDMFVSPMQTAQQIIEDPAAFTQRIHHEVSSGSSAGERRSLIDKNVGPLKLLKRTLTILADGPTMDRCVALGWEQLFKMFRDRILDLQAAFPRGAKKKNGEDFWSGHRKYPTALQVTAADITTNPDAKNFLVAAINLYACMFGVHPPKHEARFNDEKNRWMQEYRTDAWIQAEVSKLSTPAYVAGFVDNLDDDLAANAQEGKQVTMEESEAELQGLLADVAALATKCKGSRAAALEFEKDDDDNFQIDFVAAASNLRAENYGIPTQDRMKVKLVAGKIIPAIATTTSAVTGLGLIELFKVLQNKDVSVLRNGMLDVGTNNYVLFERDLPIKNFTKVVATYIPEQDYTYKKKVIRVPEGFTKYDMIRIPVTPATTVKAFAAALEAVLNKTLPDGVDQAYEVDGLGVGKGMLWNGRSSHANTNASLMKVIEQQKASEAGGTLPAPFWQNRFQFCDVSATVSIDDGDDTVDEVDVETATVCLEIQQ
As to the kind of experiment: Leishmania donovani Ubiquitin Activating Enzyme (LdE1). It counts as functional. As to conditions: 30 µM.

In test [3] the target is AMP-activated protein kinase, AMPK (Homo sapiens) (UniProt P54646+O43741+P54619+Q9UGJ0+Q9Y478+Q13131+Q9UGI9). Briefly: AMP-dependent Kinase enzyme assay. An in vitro enzyme assay that detects ADP turnover that is directly proportional to AMPK activity. This uses naive AMPK that is activated during the assay with MK-8722. It counts as functional. As to conditions: 30 µM.

The target of test [4] is Sialic acid-binding Ig-like lectin 9 (Homo sapiens) (UniProt Q9Y336). Briefly: Hs-Siglec9 ALPHAscreen SOP 20170721. As to conditions: 10 µM.
Chain of Sialic acid-binding Ig-like lectin 9 (Homo sapiens) (Q9Y336 whole entry): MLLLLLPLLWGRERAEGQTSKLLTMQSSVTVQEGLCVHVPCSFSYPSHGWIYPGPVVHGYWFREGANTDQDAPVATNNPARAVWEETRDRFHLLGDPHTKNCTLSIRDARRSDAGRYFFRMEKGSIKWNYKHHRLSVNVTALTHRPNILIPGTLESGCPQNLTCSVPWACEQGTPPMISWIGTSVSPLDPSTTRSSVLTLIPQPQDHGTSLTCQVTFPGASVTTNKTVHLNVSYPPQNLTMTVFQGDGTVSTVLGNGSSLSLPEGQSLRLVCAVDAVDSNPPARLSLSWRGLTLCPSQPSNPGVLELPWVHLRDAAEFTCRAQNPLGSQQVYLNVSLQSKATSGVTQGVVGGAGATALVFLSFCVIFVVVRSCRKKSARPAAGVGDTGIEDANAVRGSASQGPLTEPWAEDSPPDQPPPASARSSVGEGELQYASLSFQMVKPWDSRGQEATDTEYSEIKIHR
Another test has as its system Trypanosoma cruzi. Briefly: Trypanosoma cruzi phosphomannomutase and mannose-1-phosphate guanylyltransferase assay. The note with it: 10 µM. It counts as functional.
The target of test [5] is T2, Arginase-2, mitochondrial (Homo sapiens) (UniProt P78540).
T2 sequence (whole entry): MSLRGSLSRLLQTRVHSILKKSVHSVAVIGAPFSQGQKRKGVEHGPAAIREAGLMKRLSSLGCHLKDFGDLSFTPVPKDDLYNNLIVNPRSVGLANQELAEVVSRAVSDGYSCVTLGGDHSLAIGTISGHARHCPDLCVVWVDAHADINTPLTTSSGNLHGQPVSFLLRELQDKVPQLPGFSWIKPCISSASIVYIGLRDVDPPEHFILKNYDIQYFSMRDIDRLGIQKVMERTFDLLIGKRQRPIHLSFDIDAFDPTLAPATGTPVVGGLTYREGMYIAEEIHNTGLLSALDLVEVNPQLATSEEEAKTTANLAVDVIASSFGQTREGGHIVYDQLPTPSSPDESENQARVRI
Briefly: in vitro enzyme assay to detect the production of urea directly proportional to the activity of Arginase II. Note: in the data most compounds retested in dose-response had high values. As to conditions: 33.3 µM. It counts as functional.

In test [6] the target is T3, Proteasome subunit beta (Trypanosoma cruzi) (UniProt O96673).
T3 sequence (whole entry): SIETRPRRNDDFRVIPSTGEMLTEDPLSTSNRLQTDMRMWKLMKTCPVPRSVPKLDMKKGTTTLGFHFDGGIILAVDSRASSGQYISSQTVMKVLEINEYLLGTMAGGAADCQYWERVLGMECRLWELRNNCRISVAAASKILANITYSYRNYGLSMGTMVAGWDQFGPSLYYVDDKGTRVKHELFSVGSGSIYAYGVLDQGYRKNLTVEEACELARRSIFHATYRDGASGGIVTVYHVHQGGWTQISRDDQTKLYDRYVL
As to the kind of experiment: Trypanosoma cruzi proteasome chymotrypsin-like activity (TcProtChymo) assay. Note: in the data most compounds retested in dose-response had high values. It counts as functional. The note with it: 9.37 µM.

The species named for another test is Homo sapiens. As to the kind of experiment: To identify inhibition of the IFN signalling (Jak-Stat) pathway via expression of an eGFP reporter gene under the control of an IFN-stimulated response element (ISRE) containing MxA promoter. It counts as functional. The note with it: 30 µM. (In general: A reporter such as luciferase makes a cellular process visible.)

Test [7] concerns the target T4, Tyrosyl-tRNA synthetase, putative (Trypanosoma cruzi (strain CL Brener)) (UniProt Q4DSP6).
T4 sequence (whole entry): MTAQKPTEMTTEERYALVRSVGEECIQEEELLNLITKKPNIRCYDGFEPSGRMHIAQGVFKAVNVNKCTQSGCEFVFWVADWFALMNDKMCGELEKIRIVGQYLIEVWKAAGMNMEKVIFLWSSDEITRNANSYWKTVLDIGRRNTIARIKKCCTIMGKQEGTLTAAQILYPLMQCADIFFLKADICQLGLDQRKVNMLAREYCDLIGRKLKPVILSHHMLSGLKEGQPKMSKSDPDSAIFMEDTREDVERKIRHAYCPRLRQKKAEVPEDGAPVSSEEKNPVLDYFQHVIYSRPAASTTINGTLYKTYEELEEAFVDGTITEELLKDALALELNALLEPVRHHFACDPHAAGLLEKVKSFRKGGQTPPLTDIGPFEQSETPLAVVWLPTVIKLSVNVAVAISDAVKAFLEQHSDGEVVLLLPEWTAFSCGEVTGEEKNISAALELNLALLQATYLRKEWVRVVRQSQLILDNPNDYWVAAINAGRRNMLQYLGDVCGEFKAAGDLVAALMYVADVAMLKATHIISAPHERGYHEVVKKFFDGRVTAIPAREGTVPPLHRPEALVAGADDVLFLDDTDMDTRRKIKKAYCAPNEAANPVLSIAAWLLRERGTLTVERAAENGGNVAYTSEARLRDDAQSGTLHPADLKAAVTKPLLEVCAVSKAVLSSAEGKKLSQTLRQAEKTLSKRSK
As to the kind of experiment: Trypanosoma cruzi tyrosyl tRNA synthetase (TcYRS) _High Tyrosine SOP. Note: in the data most compounds retested in dose-response had high values. It counts as functional. The note with it: 30 µM.

For test [8], the target named is T4, Tyrosyl-tRNA synthetase, putative (Trypanosoma cruzi (strain CL Brener)). Briefly: Trypanosoma cruzi tyrosyl tRNA synthetase (TcYRS) SOP. It counts as functional. As to conditions: 30 µM.
Test [9] deals with Chromo domain-containing protein 1 (Saccharomyces cerevisiae (strain ATCC 204508 / S288c) (Baker's yeast)) (UniProt P32657). As to the kind of experiment: ScCHD-1 Enzyme Inhibition Assay. Note: in the data most compounds retested in dose-response had high values. It counts as functional. The note with it: 30 µM.
Chain of Chromo domain-containing protein 1 (Saccharomyces cerevisiae (strain ATCC 204508 / S288c) (Baker's yeast)) (P32657 whole entry, the tested form may be a part): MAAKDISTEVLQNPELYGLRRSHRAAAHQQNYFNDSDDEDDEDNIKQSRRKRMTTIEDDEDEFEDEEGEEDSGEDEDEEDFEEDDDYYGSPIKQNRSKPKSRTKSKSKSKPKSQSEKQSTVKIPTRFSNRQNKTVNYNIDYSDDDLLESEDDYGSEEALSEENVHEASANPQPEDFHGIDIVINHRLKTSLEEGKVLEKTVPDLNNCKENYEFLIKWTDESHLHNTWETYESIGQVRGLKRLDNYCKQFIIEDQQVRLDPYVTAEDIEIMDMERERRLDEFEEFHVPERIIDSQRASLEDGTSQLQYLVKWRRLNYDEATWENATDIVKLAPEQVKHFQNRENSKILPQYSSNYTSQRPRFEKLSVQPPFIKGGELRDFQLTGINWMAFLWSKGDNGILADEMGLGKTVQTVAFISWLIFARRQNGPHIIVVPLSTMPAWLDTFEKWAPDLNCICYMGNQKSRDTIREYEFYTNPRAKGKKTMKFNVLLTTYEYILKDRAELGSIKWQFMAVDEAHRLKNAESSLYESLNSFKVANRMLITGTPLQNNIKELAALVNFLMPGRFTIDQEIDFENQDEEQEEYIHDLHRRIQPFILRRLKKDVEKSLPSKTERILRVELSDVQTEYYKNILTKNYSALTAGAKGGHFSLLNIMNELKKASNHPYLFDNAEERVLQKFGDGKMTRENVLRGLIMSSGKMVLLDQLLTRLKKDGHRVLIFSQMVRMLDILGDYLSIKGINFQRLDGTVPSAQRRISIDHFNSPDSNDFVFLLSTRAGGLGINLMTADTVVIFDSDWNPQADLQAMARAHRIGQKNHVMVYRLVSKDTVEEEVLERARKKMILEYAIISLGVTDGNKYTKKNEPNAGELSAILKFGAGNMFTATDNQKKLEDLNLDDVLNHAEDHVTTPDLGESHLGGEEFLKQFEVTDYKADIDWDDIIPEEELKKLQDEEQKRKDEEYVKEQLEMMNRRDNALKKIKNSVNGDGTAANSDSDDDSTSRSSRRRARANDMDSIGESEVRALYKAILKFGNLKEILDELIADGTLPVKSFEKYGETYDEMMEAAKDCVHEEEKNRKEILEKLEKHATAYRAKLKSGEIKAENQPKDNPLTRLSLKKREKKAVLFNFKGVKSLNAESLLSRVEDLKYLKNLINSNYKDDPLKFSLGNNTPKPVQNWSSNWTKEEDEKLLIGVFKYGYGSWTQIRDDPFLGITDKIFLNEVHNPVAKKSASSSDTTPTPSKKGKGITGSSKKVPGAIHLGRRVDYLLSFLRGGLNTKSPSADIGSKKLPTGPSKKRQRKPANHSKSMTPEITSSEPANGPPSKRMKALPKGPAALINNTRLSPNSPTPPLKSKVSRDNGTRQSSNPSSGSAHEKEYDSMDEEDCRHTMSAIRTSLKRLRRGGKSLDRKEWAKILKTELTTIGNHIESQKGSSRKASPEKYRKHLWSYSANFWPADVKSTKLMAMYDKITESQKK

Take `CCC(C)NC(=O)Nc1ccc(CN2CCOC2=O)cc1` (stereo not given): the Percent Effect is -5.29% in test [1]; -6.94% in test [2]; -16.3% in test [3]; -0.797% in [4]; -5.15% with Trypanosoma cruzi; 0% in test [5]. The Percent Effect in [6] was 12.1%; in the test filed under Homo sapiens, 21%; in [7], -2.1%; in [8], -5.13%; in test [9] it was -1.28%.

As for `O=C(C1CCOCC1)N1CCO[C@H]2[C@@H](OCc3ccncc3)CC[C@@H]21`, the Percent Effect in test [1] was -7.25%; in test [2], 16.2%; in test [3] it was -5.41%; in test [4] it was 21.1%; with Trypanosoma cruzi, 4.1%; in [5] it was 1.67%. In addition, the Percent Effect was 6.17% in [6]; 32.4% in the test filed under Homo sapiens; 2.97% in test [7]; 13.4% in test [8]; -6.34% in test [9].

As for `COc1ccc(-c2nccnc2C2CCN(C(C)=O)CC2)cc1`, the Percent Effect is -3.54% in test [1]; 25.7% in test [2]; -4.6% in test [3]; -7.08% in test [4]; 0.395% with Trypanosoma cruzi; -3.48% in test [5]. The Percent Effect in [6] was 11.7%; in the test listed under Homo sapiens, 8.34%; in test [7] it was 1.07%; in test [8] it was 9.09%; in test [9] it was -9.8%.

Turning to `Cc1nn(C)c(N2CCOCC2)c1CNCc1ccc(Cl)s1`, the Percent Effect in test [1] was -3.24%; in test [2], 10.4%; in [3] it was 2.59%; in test [4], -1.94%; in the test on Trypanosoma cruzi, 2.06%; in test [5], 1.9%. Also, the Percent Effect was 9.62% in test [6]; 11.3% in the test listed under Homo sapiens; 11.4% in [7]; 25.9% in test [8]; -8.79% in test [9].

As for `CN(C)Cc1nn(C)c2c1CCN(S(=O)(=O)c1cccs1)C2`, the Percent Effect in test [1] was -0.0797%; in test [2] it was 13%; in test [3], 2.64%; in [4], -2.7%; with Trypanosoma cruzi, 1.48%; in test [5], 3.23%. Also, the Percent Effect is 5.57% in [6]; 14.8% in the test listed under Homo sapiens; 8.47% in test [7]; 8.97% in test [8]; -7.57% in [9].

As for `CN(C)c1ccc(CCCNC(=O)Nc2ccc(C#N)cc2)cc1`, the Percent Effect in test [1] was 1.86%; in [2], 8.11%; in test [3], 2.26%; in [4], 11.1%; with Trypanosoma cruzi, 3.86%; in test [5], 11.4%. The Percent Effect in test [6] is 15.7%; in the test filed under Homo sapiens it was 72%; in test [7], 5.82%; in test [8], 14.6%; in [9], -5.31%.

`CCc1ccc(CN2CC[C@H]3C[C@H](c4nnc(C)[nH]4)O[C@@H]3C2)o1`: the Percent Effect was -2% in test [1]; 0% in [2]; -2.87% in [3]; 34.9% in test [4]; 9.52% in the test on Trypanosoma cruzi; -6.79% in test [5]. Moreover, the Percent Effect in [6] is 17.2%; in the test listed under Homo sapiens, 9.84%; in test [7], 0%; in test [8] it was -1.24%; in test [9], -3.68%.

Take `CCn1cc(N2Cc3nc(N4CCN(C)CC4)ncc3C2=O)cn1`: the Percent Effect in [1] is -4.57%; in [2] it was 4%; in [3], 4.85%; in test [4], 8.98%; with Trypanosoma cruzi it was -1.97%; in test [5], -13.2%. Further, the Percent Effect is 15.2% in test [6]; -0.771% in the test filed under Homo sapiens; 6.35% in [7]; 12.8% in test [8]; -11.9% in test [9].

Consider `CC(=O)N1CCN(Cc2csc(-c3cnn(C)c3)n2)CC1`, for which the Percent Effect in test [1] is -5.28%; in test [2], 7.89%; in test [3] it was -1.26%; in [4], 6.08%; in the test with Trypanosoma cruzi, 9.21%; in test [5] it was -1.53%. For the same molecule, the Percent Effect in [6] was 2.17%; in the test listed under Homo sapiens, 3.43%; in [7] it was 4.41%; in test [8] it was 9.76%; in test [9], -7.33%.

Turning to `Cc1cccc(N2CCC(NC(=O)CCCc3cccs3)CC2)n1`, the Percent Effect in [1] was -3.35%; in test [2], 11%; in [3] it was 0.158%; in test [4], 5.32%; in the test on Trypanosoma cruzi, 5.49%; in test [5], 6.82%. For the same molecule, the Percent Effect in test [6] turned out to be 9.94%; in the test filed under Homo sapiens, 4.54%; in test [7], 5.38%; in test [8] it was 12.5%; in test [9], 2.88%.
